The results in this text go back to PubChem BioAssay AID720728 (Molecular Libraries Program, Specialized Chemistry Center, …, 2013).

Active and inactive are the calls of the source. How the calls were made is not given here.

The assay in a line: mitochondrial permeability transition pore blockers, isolated mitochondria – biochemical, dry powder samples, uHTS hits, dose response (AID 720728). The following applies: calcium retention capacity.
On to `CN1CCC[C@@H]1CCO[C@](C)(c1ccccc1)c1ccc(Cl)cc1`, for which the CRC/CRC0 ratio at 50 uM (fold over control, higher = inhibition) was 1.81 fold (active).
The figure for `CCN(CC)c1ccc(NC(=O)c2cc(Cl)ccc2OC)cc1` is 0.622 fold (active).
In the case of `Cc1cc(C)c2nc(N(CCCN(C)C)C(=O)c3ccc(S(=O)(=O)N4CCCCCC4)cc3)sc2c1`, the CRC/CRC0 ratio at 50 uM (fold over control, higher = inhibition) is 1.57 fold (active).
The figure for `COc1ccc(C)c2sc(N(CCCN(C)C)C(=O)CS(=O)(=O)c3ccc(F)cc3)nc12` is 1.4 fold (active); for `COc1ccc(-n2cc(CNC3CCN(C)CC3)c(-c3cccc(F)c3)n2)cc1` it is 1.5 fold (active); for `COCCCNCCCOc1ccc(Cl)cc1C(C)(C)C` it is 2.13 fold (active).
Under `Cc1cc(C)c2nc(N(CCCN(C)C)C(=O)C3=COCCO3)sc2c1` stands 1.4 fold (active).
Under `CC1CCCN(CCC(=O)c2ccc(Br)cc2)C1` (stereo unspecified) stands 2.73 fold (active); under `CNCCCC12CCC(c3ccccc31)c1ccccc12`, 1.82 fold (active); under `CNCCC=C1c2ccccc2CCc2ccccc21`, 1.66 fold (active).
For the molecule `N=c1sccn1CC(=O)Nc1cccc(Oc2ccccc2)c1`, the CRC/CRC0 ratio at 50 uM (fold over control, higher = inhibition) was 1.91 fold (active).
The figure for `COc1cc(CNCCO)cc(Cl)c1OCc1ccccc1Cl` is 1.81 fold (active); for `C=CCNCCCOc1ccc(C)cc1Br` it is 1.53 fold (active); for `N#Cc1c(NCCN)nc(-c2ccco2)c2c1CCCC2` it is 1.81 fold (active).
In the case of `CC(C)(C)c1ccccc1OCCCCCNCCO`, the CRC/CRC0 ratio at 50 uM (fold over control, higher = inhibition) was 1.82 fold (active).
The figure for `Cc1ccc2nc(N(CCN(C)C)C(=O)/C=C/c3cccs3)sc2c1` is 1.28 fold (active); for `COC(=O)c1c(NC(=O)C2CCCCC2)sc2c1CC(C)(C)NC2(C)C` it is 2.05 fold (active).
On to `C=CCNCCOc1ccc(C(C)(C)c2ccccc2)cc1`, for which the CRC/CRC0 ratio at 50 uM (fold over control, higher = inhibition) was 1.95 fold (active).
The figure for `CN(C)CCCN1c2ccccc2Sc2ccc(Cl)cc21` is 1.97 fold (active); for `C=CCNCCOCCOc1ccc(Cl)cc1C(C)(C)C` it is 1.81 fold (active); for `O=C(CC1NCCc2ccccc21)Nc1ccc(Cl)cc1` (stereo unspecified) it is 1.65 fold (active).
The figure for `COc1cc(NC(=O)c2cc(-c3cccc(O)c3)on2)cc(OC)c1OC` is 1.93 fold (active); for `CCN(CC)CCCN=Cc1c(O)n(Cc2ccccc2)c(=O)c2ccccc12` it is 1.3 fold (active).
Under `CCOC(=O)N1CCN(S(=O)(=O)c2ccc(C(=O)N(CCCN(C)C)c3nc4c(C)c(C)ccc4s3)cc2)CC1` stands 1.51 fold (active); under `Cc1ccc2nc(N(CCCN(C)C)C(=O)CCc3ccccc3)sc2c1`, 1.61 fold (active).
As to `COc1ccc(Cl)cc1C(=O)Nc1ccc(CN2CCCCC2)cc1`, the CRC/CRC0 ratio at 50 uM (fold over control, higher = inhibition) was 2.57 fold (active).
